From PubChem BioAssay (NCI)
About 83,000 compounds went through this panel and 20% of them were active in at least one assay; those are over-represented in the sample as a whole.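 Single-dose data. Exposure time 48 hours. Values below 10 considered active.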 Active and inactive are the calls of the source.

system: UACC-257 melanoma; test: NCI-60 one-dose screen, 48 h (100 = growth as untreated, 0 = no growth, -100 = all killed); details: 10 µM unless noted

SMILES	growth
CC(C)Cc1ccc(C(C)C(=O)NCc2ccc(Cn3c(=O)sn(-c4ccc(Cl)cc4)c3=O)cc2)cc1 (stereo not given)	81.1% (inactive)
COc1ccc(Cn2nc3c(c2-c2cc(OC)c(OC)c(OC)c2)-c2oncc2CC3)cc1	104% (inactive)
Cc1ccc(C(c2c(O)c3cc(Br)ccc3[nH]c2=O)c2c(O)c3cc(Br)ccc3[nH]c2=O)cc1	98.3% (inactive)
CN1CCN(Cc2ccc(NC(=O)c3cncc(C#Cc4cnccc4C(F)(F)F)c3)cc2C(F)(F)F)CC1	80.4% (inactive)
COc1ccc(/C=C/c2n[nH]c3ccc(N4CCOC4=O)cc23)cc1	38.4% (inactive)
COc1cc2nnn3c4ncccc4c(N=O)c3c2cc1OC	76.1% (inactive)
Cc1cc2nc(-c3ccccc3)c(-c3ccccc3)nc2cc1C	117% (inactive)
Cc1ccc2[nH]c(=O)cc(-n3nncc3COc3ccc(C=O)cc3)c2c1	116% (inactive)
CCCOc1nc(SCCC)nc2c1cnn2-c1ccccc1	113% (inactive)
NC(=O)c1cccc(-c2ccccc2N2CCCCC2)c1	99.3% (inactive)
COc1cc2ncnc(Nc3ccc(C(=O)/C=C/c4ccc(C(F)(F)F)cc4F)cc3)c2cc1OC	111% (inactive)
CC(=O)OCCCCCNc1ccccc1	110% (inactive)
O=C(Nc1sc2c(c1C(=O)O)CCCC2)c1cccc(C(F)(F)F)c1	80.7% (inactive)
CCN1C(=O)N(CC)C2NC(SC)=NC21 (stereo not given)	97.8% (inactive)
C/C(=C(/c1ccccc1)c1ccc(OCC(O)CN2CCOCC2)cc1)c1ccccc1 (stereo not given)	93.4% (inactive)
